Experimental data from PubChem BioAssay (NCI).
Compounds without any hit were thinned out: in the full panel of roughly 83,000, 20% have a hit.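 Values shown are percent growth following 48 h exposure of cells in 96-well plates to a single concentration of compound; below 10 was considered active.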 Unmarked numbers belong to inactive results. Activity calls are given as the source filed them.

Each molecule was assayed on HL-60(TB) leukemia (assay: NCI-60 one-dose screen, 48 h (100 = growth as untreated, 0 = no growth, -100 = all killed)). Conditions: 10 µM unless noted.

Row | SMILES | growth
1 | Fc1ccc(-c2nc(Nc3ccc(-c4nc5ccccc5[nH]4)cc3)nc(N3CCOCC3)n2)cc1 | -81.4% (active)
2 | O=c1nc(N2CCOCC2)oc2c(-c3cccc4ccccc34)cccc12 | 93.6%
3 | COc1ccc2nc3cc(Cl)ccc3c(NCCNCC(O)CO)c2c1 (stereo not given) | 15.6%
4 | COc1ccc(Cl)cc1Nc1nc(C(F)(F)F)ccc1C(=O)N/N=C/c1c(Cl)cccc1Cl | 48.4%
5 | CCOC(=O)c1ccc(Nc2ncnc3ccc(NC(=O)c4ccccc4)cc23)cc1 | 69.9%
6 | COC(=O)c1ccc2c(c1)nc(-c1ccc(O)c(OC)c1)n2-c1cc(C(C)(C)C)[nH]n1 | 103%
7 | COc1ccc2nc(-c3ccc(OC)c(OC)c3)cc(-c3nnc(SCC(=O)Nc4ccc(/C(C)=N\O)cc4)n3-c3ccccc3)c2c1 | 26.3%
8 | COc1ccc(Nc2c3c4c(cccc4[nH]c2=O)C(=O)c2ccccc2-3)cc1 | -60.4% (active)
9 | CCN(CC)CC[n+]1cc2cc(OC)c(OC)cc2c2ccc3cc4c(cc3c21)OCO4 | -33.5% (active)
10 | Oc1ccccc1C=NCC1CCC(CN=Cc2ccccc2O)CC1 (stereo not given) | 123%
11 | O=C(O)COc1ccc(Cl)c(Cl)c1 | 111%
12 | O=[N+]([O-])c1ccc(-c2cc3c(Nc4ccc(OCc5cccc(Cl)c5)c(Cl)c4)ncnc3s2)cc1 | 44.2%
13 | O=c1cc(N/N=C/c2ccc(F)cc2)c2cc(Cl)ccc2[nH]1 | -9.23% (active)
14 | N#Cc1c[nH]n2ccnc12 | 123%
15 | CC1(C)CC[C@]2(C(=O)O)CC[C@]3(C)C(=CC[C@@H]4[C@@]5(C)C/C(=C/c6ccco6)C(=O)C(C)(C)[C@@H]5CC[C@]43C)[C@@H]2C1 | -16.4% [100 µM] (active)
16 | CCN1CCC2(CC1)NC(=O)c1c(c3ccc(Cl)c(Cl)c3n1C)C2C#N (stereo not given) | 30.2%
17 | COc1cc(/C=C2\C(=O)Nc3ccc(Br)cc32)cc(OC)c1OC | 73.5%
18 | COc1ccc(/C=C(\C#N)c2cc3ccccc3[nH]2)cc1 | 14.8%
19 | CC(O)(CO)c1ccccc1 (stereo not given) | 116%
20 | CCn1c2ccc(O)cc2c2c(C)c3c[n+](C)ccc3c(C)c21 | 95.5%

Row | SMILES | growth
21 | C=C1C(=O)O[C@H]2[C@H]1CC/C(Cn1cc(Cn3ccc4cc(Cl)ccc43)nn1)=C\CC[C@@]1(C)O[C@@H]21 | -37.7% (active)
22 | OC(c1cc2c(Cl)cc(Cl)cc2c2cc(C(F)(F)F)ccc12)C1CCCCN1 (stereo not given) | -39.1% (active)
23 | O=C(Nc1nc(-c2ccccc2)cs1)c1cc(O)c(O)c(O)c1 | 12.6%
24 | COc1ccc(-c2nn(-c3cccc(Cl)c3)cc2-c2cc(-c3ccccc3)nc(N)n2)cc1 | 56.3%
25 | Cc1nc(-c2ccccc2)cc2c(O)c(C(=O)N/N=C/Cc3ccccc3)[nH]c(=O)c12 | 76.8%
26 | CN(C)C(=O)c1cc2cnc(Nc3ccc(-c4csc5c(=O)cc(N6CCOCC6)oc45)cc3)nc2n1C1CCCC1 | -46.7% (active)
27 | COC(=O)[C@]12CC[C@@H](C)[C@H](C)[C@@H]1C1=CC[C@@H]3[C@@]4(C)CC(=O)[C@H](O)[C@@]5(C)COC(=C45)C[C@@]3(C)[C@]1(C)CC2 | -37.5% (active)
28 | COc1ccc([C@H]2c3[nH]c4ccccc4c3C[C@H]3C(=O)N(CCCCCCC(=O)NO)CC(=O)N23)cc1 | 5.31% (active)
29 | C=C1C(=O)O[C@H]2[C@H]1CC/C(COC(=O)c1cc3cc(F)ccc3[nH]1)=C\CC[C@@]1(C)O[C@@H]21 | -32.6% (active)
30 | COc1ccc(S(=O)(=O)N(Cc2ccc3c(n2)C=CC(C)(C)O3)C2CCC2)cc1OC | -13.5% (active)
31 | O=S1(=O)OC(c2ccc(O)c(Cl)c2)(c2ccc(O)c(Cl)c2)c2ccccc21 | 109%
32 | CC(C)OC(=O)c1ccc2n1CCCc1cnc(Nc3ccccc3)nc1-2 | 79.1%
33 | S=C(S)OCN1CCOCC1 | 106%
34 | C#CCN1C(=O)c2ccccc2N(CC#C)C12CCN(Cc1cn(CC(=O)Nc3ccccc3C(N)=O)nn1)CC2 | 86.6%
35 | Cc1ccc2c(c1)C(C)Cc1c(Cl)ncnc1N2C (stereo not given) | 17.3%
36 | Cc1cc(Cl)ccc1Nc1nc(C(F)(F)F)ccc1C(=O)N/N=C/c1c(Cl)cccc1Cl | -26.8% (active)
37 | CCOC(=O)C1CCNC(=O)C1=O (stereo not given) | 86%
38 | COc1ccc(C2=Nc3c/c(=C\c4c(O)[nH]c5cc(Cl)ccc45)ccc3=N2)cc1 | 12.4%
39 | O=C(Nc1cccc2ccccc12)c1cc2c(cc1Br)OCO2 | 75.9%
40 | CCOC(=O)c1coc(C(=O)OCC)c1C(=O)OCC | 105%
